# High-throughput results (PubChem)
# Giardia kill: Small Molecules that selectively kill Giardia lamblia: qHTS; Giardia lamblia trophozoite viability; activity change, % at 7.66 µM, hits read low; hit rate 0.15% among 340,000; AID 540267, 2011; in the data active = activity change below about -80%; inconclusive = between about -30% and that limit;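 note: parasites exposed to compound for two days anaerobically before the ATP read; % is set by controls: 0 for no effect and ±100 for the full control effect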
#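 Killing of trophozoites was scored by loss of ATP luminescence after a 48 hrs anaerobic exposure to compounds at 37 deg C, using 100 cells per well.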
# TRPV1 ag: HTS Assay for Compounds that Act as Agonists of the Vanilloid Receptor 1; hit rate 0.19% among 320,000; activation, % at 8.33 µM; TRPV1-expressing cells, Fluo-8 calcium influx, agonist mode; Transient receptor potential cation channel subfamily V member 1 (Homo sapiens), Q8NER1; in the data active = activation above about 80%; inconclusive = between about 30% and that limit; note: 0% is about no effect
#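 TRPV1-expressing cells were cultured overnight at 35.5C and loaded with Fluo-8 calcium dye for 40 to 90 min at room temperature. After a 10 s baseline, compound was added and calcium influx was read kinetically for 3 min (ex 480/em 520 nm).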
# ELG1 DNA repair: qHTS screen for small molecules that inhibit ELG1-dependent DNA repair in human embryonic kidney (HEK293T) cells expressing luciferase-tagged ELG1 | HEK293T ELG1-luciferase reporter, luminescence, 16 h; DNA damage induced by 5-fluorouridine | Potency, µM (titrated, usually from 46.1 µM), inactives show at the top dose activity change, negative = inhibition, actives largely listed as inhibitors | hit rate 2.3% among 330,000; note: potency is the fitted concentration of half-maximal effect; % is set by controls: 0 for no effect and ±100 for the full control effect; nearly all actives have a fitted effect of over 55% in size
#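 Luminescence from the luciferase reporter, measured 30 min after ONE-Glo reagent at room temperature, was the read-out. Beforehand, 2,000 cells per well were exposed for 16 hr at 37 °C to 5-fluorouridine together with compound or vehicle.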
# TRPV1 PAM: HTS Assay for Compounds that Act as Potentiators of the Vanilloid Receptor 1; Transient receptor potential cation channel subfamily V member 1 (Homo sapiens), Q8NER1; TRPV1-expressing cells, Fluo-8 calcium influx, capsaicin EC20 potentiation; potentiation, % at 8.33 µM; hit rate 0.02% among 320,000; AID 540277, 2011; in the data active = potentiation above about 80%; inconclusive = between about 30% and that limit; note: 0% is about no effect
#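 TRPV1-expressing cells were cultured overnight at 35.5C and loaded with Fluo-8 calcium dye for 40 to 90 min at room temperature. After a 10 s baseline, compound was added and calcium influx was read kinetically for 3 min (ex 480/em 520 nm).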
# FUS yeast rescue: qHTS for Suppressors of FUS Proteinopathy: Primary screen using FUS-linked yeast assay; hit rate 0.24% among 390,000; Potency, µM (titrated, usually from 76.6 µM), actives largely listed as activators; AID 1347120, 2019; S. cerevisiae FUS-expressing, growth rescue, OD600, 24 h;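 note: potency is the fitted concentration of half-maximal effect; plate controls were DMSO vehicle for no effect and reference control for full effect; nearly all actives have a fitted effect of over 55% in size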
#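 Compound concentration series was pinned onto galactose-induced FUS-expressing yeast seeded at OD 0.005. Plates sat 24hr at 30C; absorbance at 600 nm gave growth. DMSO served as background control.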
# ELG1 FLuc counter: qHTS screen for small molecules that inhibit ELG1-dependent DNA repair: Hit Confirmation in Cell-Based Luciferin Assay; Potency, µM (top dose mostly 46.1 µM), for inactives: at the highest dose activity change, negative = inhibition, hits mostly inhibitors; shares compounds with ELG1 DNA repair; hit rate 3% among 350; cell-free firefly luciferase luminescence counter-screen, ViewLux; note: potency is the fitted concentration of half-maximal effect; % is set by controls: 0 for no effect and ±100 for the full control effect
# ELG1-Luc inh: HTS assay for small molecules that inhibit ELG1-dependent DNA repair in human embryonic kidney (HEK293T) cells expressing luciferase-tagged ELG1: Hit Confirmation | shares compounds with ELG1 DNA repair | HEK293T ELG1-luciferase levels, luminescence; cells co-treated with 5-fluorouridine | Potency, µM (highest dose often 46.1 µM), for the others: top-dose activity change, negative = inhibition, actives largely listed as inhibitors | hit rate 68% among 670 | AID 624248, 2012; note: potency is the fitted concentration of half-maximal effect; % is set by controls: 0 for no effect and ±100 for the full control effect; nearly all actives have a fitted effect of over 55% in size
# Target sequence (Q96QE3 whole entry, looked up): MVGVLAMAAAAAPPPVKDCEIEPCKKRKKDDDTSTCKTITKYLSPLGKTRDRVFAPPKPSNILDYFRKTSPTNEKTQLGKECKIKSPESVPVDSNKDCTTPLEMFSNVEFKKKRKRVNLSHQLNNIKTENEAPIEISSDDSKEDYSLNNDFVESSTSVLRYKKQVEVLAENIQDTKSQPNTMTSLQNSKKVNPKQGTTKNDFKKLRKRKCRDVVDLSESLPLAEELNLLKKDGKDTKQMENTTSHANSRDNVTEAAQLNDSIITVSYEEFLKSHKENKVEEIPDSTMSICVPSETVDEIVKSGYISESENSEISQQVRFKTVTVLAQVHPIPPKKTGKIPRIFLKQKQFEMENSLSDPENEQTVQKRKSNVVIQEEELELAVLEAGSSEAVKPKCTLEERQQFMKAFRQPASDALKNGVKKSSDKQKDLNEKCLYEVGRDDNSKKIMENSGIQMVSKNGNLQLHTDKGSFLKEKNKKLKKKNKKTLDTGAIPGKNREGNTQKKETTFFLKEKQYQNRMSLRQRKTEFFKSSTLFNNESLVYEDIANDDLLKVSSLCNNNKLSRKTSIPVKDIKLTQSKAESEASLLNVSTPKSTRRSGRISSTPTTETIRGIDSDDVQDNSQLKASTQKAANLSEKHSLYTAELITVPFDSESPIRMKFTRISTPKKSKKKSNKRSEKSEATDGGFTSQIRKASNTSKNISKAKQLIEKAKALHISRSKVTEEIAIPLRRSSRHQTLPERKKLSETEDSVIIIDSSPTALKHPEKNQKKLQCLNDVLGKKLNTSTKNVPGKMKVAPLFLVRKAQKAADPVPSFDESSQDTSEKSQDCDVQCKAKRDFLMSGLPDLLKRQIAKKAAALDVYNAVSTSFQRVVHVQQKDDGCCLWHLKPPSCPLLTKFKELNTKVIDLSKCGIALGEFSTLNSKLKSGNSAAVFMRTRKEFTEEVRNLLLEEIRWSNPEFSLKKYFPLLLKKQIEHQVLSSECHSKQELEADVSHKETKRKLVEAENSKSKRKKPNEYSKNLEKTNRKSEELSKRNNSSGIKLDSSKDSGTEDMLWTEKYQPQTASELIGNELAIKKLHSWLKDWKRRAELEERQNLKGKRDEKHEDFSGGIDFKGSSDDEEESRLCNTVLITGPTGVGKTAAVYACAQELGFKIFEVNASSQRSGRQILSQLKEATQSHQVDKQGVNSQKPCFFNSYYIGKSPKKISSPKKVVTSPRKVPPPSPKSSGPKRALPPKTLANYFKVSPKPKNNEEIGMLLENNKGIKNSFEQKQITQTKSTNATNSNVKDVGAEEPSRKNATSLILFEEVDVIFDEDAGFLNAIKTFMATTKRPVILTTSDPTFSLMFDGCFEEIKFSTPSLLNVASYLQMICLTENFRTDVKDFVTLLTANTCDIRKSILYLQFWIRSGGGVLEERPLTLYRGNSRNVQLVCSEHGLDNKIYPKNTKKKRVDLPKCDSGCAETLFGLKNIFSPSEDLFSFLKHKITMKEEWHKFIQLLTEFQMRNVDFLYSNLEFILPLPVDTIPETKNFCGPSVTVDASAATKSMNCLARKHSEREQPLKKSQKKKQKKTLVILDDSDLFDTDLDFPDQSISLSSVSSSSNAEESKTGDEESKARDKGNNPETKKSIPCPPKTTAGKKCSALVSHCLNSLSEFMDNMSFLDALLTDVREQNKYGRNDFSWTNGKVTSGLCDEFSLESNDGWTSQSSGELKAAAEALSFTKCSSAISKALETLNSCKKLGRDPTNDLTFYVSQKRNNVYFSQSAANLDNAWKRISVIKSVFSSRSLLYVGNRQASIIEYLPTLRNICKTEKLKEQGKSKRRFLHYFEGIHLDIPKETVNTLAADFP
# ELG1 MMS Luc: inhibits ELG1-dependent repair under MMS stimulation in HEK293T cells. Potency, µM (series often up to 46.1 µM), inactives show top-dose activity change, negative = inhibition, hits mostly inhibitors. HEK293T luciferase-tagged ELG1 level, MMS stimulated. shares compounds with ELG1 DNA repair. hit rate 53% among 670; note: potency is the fitted concentration of half-maximal effect; % is set by controls: 0 for no effect and ±100 for the full control effect; nearly all actives have a fitted effect of over 60% in size
# ELG1 5-FU: qHTS screen for small molecules that inhibit ELG1-dependent DNA repair: Hit Confirmation with 5FU Viability | shares compounds with ELG1 DNA repair | AID 624250, 2012 | cell viability with 5-FU, ELG1-dependent repair | 670 tested, under 10 active | Potency, µM (titrated, usually from 46.1 µM), without a hit: at the top dose activity change, negative = viability loss, actives largely listed as cytotoxic;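 note: ELG1-luc HEK293T cells cotreated with 5-fluorouridine at 10 µM final; potency is the fitted concentration of half-maximal effect; viability measured 16 h after compound addition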
# ELG1 MMS viab: qHTS screen for small molecules that inhibit ELG1-dependent DNA repair: Hit Confirmation with MMS Viability. shares compounds with ELG1 DNA repair. Cell viability with MMS, ELG1-dependent DNA repair. Potency, µM (top dose mostly 46.1 µM), for the others: at the highest dose activity change, negative = viability loss, actives largely listed as cytotoxic. hit rate 33% among 670. AID 624251, 2012;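 note: ELG1-luc HEK293T cells co-treated with 10 µM MMS; potency is the fitted concentration of half-maximal effect; viability read 16 h after compound addition; % is set by controls: 0 for no effect and ±100 for the full control effect; nearly all actives have a fitted effect of over 60% in size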
# Cell viab unstim: qHTS screen for small molecules that inhibit ELG1-dependent DNA repair: Hit Confirmation with Unstimulated Viability Assay | cell viability counter-screen, unstimulated, luminescence | AID 624252, 2012 | shares compounds with ELG1 DNA repair | Potency, µM (highest dose often 45.9 µM), for the others: at the top dose activity change, negative = loss of viability, usual class: cytotoxic | hit rate 8% among 900;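 note: potency is the fitted concentration of half-maximal effect; compound exposure lasted 16 hours before reading; % is set by controls: 0 for no effect and ±100 for the full control effect; nearly all actives have a fitted effect of over 55% in size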
# FLuc biochem: qHTS screen for small molecules that inhibit ELG1-dependent DNA repair: Hit Confirmation in Biochemical Luciferin Assay; shares compounds with ELG1 DNA repair; Potency, µM (series often up to 57.5 µM), for the others: at the top dose activity, negative = inhibition, most hits filed as inhibitors; purified firefly luciferase, luminescence counter-screen; hit rate 10% among 350; note: potency is the fitted concentration of half-maximal effect; % is set by controls: 0 for no effect and ±100 for the full control effect
# Numbers without * were called inactive; i = inactive; ? = inconclusive; . = not tested or not shown. An excerpt weighted towards active compounds, which were near 2.3% of everything screened. Unless noted, calls come from the whole dose curve; as a rule, active = well fitted curve in the direction sought with a large enough effect; inconclusive = small, poorly fitted or top-dose-only effect, or another doubt; inactive = no such curve, though single readings can be large; an effect the other way counts as inactive or inconclusive.
SMILES,Giardia kill,TRPV1 ag,ELG1 DNA repair,TRPV1 PAM,FUS yeast rescue,ELG1-Luc inh,ELG1 MMS Luc,ELG1 5-FU,ELG1 MMS viab,Cell viab unstim,others
C/C(N)=C(/C#N)C(=O)CSc1nc2ccccc2c(=O)n1-c1ccccc1C,7,?,-16%,-10,i,.,.,.,.,.,
COc1ccc(OC)c(NC(=O)c2ccc3c(=O)n(CCc4ccccc4)c(=S)[nH]c3c2)c1,18,5,1.5µM*,-9,i,?,0.56µM*,-11%,0.63µM*,?,
CC(C)Cc1nnc(NC(=O)CCC(=O)N2CCN(c3ccccc3)CC2)s1,3,8,-5%,2,i,.,.,.,.,.,
Cc1cccc2cc(CN(CC3CCCO3)C(=O)NC3CCCCC3)c(=O)[nH]c12 (stereo not drawn),6,26,?,-21,i,.,.,.,.,.,
Cc1ccccc1-c1noc(-c2ccc(N3CCC(C)CC3)c([N+](=O)[O-])c2)n1,.,.,.,.,i,.,.,.,.,.,
O=C(O)Cn1c(SCCOc2ccccc2)nc2ccccc21,32,-2,.,-9,i,.,.,.,.,.,
Cc1ccc(-c2csc3ncnc(N4CCN(C(=O)c5ccccc5)CC4)c23)cc1,7,21,18µM*,-21,?,16µM*,25µM*,?,?,?,ELG1 FLuc counter=?;FLuc biochem=1%
O=C(NCC1CCCO1)c1c[nH]c2ccc(S(=O)(=O)Nc3ccc(F)cc3F)cc2c1=O (stereo not drawn),.,.,.,.,i,.,.,.,.,.,
Cc1nn(C)c(C)c1/C=C/C(=O)c1ccc(Cl)cc1Cl,-14,14,4.1µM*,-15,i,5%,1.6µM*,-5%,2.2µM*,?,
CCn1cc(C(=O)NCC(OC)OC)c(=O)c2cc(S(=O)(=O)N3CCC(C)CC3)ccc21,-20,6,2.6µM*,8,i,16µM*,16µM*,-20%,?,16µM*,
COc1ccc(-c2nc(CSc3nnc(C)n4c3cc3sccc34)c(C)o2)cc1,.,.,.,.,i,.,.,.,.,.,
CC(=O)n1cc([C@@H]2C=C(C(=O)N3CCN(Cc4ccc5c(c4)OCO5)CC3)O[C@H](OCCCCO)C2)c2ccccc21,-26,-3,18µM*,-23,i,?,8%,-6%,-16%,?,ELG1 FLuc counter=-9%;FLuc biochem=-16%
CC[C@H](C)C(C(=O)N1CCN(C(=O)OC(C)(C)C)CC1)n1cc(C(CC(C)C)NC(=O)OC(C)(C)C)nn1 (stereo partly drawn),13,2,?,8,?,.,.,.,.,.,
CN(CC(=O)Nc1ccccc1Cl)CC(=O)Nc1sc2c(c1C(N)=O)CCC2,-8,10,4.6µM*,2,?,16µM*,?,10%,-5%,?,
O=c1c2ccccc2oc2c1ccc1ccccc12,-10,.,?,.,i,.,.,.,.,-1%,
